High-throughput results: PubChem BioAssay, several laboratories
BJeLR lethal = BJeLR cell viability loss; BJeLR (HRASV12) viability, CellTiter-Glo ATP luminescence, 48 h; inhibition, % (concentration not given with the values); actives 0.17% (n = 300,000); in the data active = inhibition above about 50%
FBA Mtb inh = Mtb fructose-bisphosphate aldolase inhibition; P9WQA3; purified M. tuberculosis FBA, fluorescence read-out; inhibition, % at 1 µM; actives 2.3% (n = 360,000);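 also: 0% = vehicle and 100% = reference inhibitor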
Target sequence (P9WQA3 whole entry, looked up): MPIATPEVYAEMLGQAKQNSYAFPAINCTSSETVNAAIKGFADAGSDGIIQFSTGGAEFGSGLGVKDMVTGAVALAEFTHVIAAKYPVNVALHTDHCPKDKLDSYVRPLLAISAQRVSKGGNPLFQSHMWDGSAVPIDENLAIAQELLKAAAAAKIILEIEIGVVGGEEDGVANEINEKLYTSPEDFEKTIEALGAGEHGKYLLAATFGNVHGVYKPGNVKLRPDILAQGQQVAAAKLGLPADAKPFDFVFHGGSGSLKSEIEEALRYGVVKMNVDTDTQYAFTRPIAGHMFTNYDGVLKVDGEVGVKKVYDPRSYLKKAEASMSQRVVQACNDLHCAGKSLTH
RecA splice inh = blocks M. tuberculosis RecA intein splicing; P9WHJ3; cell-free RecA intein splicing, fluorescence; inhibition, % (no concentration beside the values); actives 0.75% (n = 290,000); in the data active = inhibition above about 30%;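 also: 0% = vehicle wells and 100% = reference inhibitor control wells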
PrPC surface inh = inhibitors of human cell surface prion protein PrPC; actives 0.43% (n = 370,000); TR-FRET read-out; P04156; inhibition, % at 13.8 µM; in the data active = inhibition above about 24%; also: 0% = median of the test wells and 100% = reference compound wells
GDH-TPI counter-1 = GDH-TPI coupled enzyme inhibition counter-screen. GDH-TPI coupled enzyme counterscreen, NADH absorbance. AID 588335. actives 1.2% (n = 360,000). inhibition, % at 4.8 µM; in the data active = inhibition above about 30%;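 also: 0% = DMSO wells and 100% = wells lacking the enzyme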
Mtb FBA inh conf = confirmation of M. tuberculosis fructose-bisphosphate aldolase inhibitors. shares compounds with FBA Mtb inh. purified M. tuberculosis FBA, fluorescence read-out. inhibition, % at 1 µM. actives 78% (n = 5,600);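 also: 0% = vehicle wells and 100% = reference inhibitor wells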
GDH-TPI counter-2 = GDH-TPI inhibition counter-screen for FBA inhibitors | shares compounds with FBA Mtb inh | GDH-TPI coupled enzyme counterscreen, fluorescence | inhibition, % at 1 µM | actives 81% (n = 5,600) | AID 652141; in the data active = inhibition above about 10%
GDH-TPI DR = GDH-TPI dose response counter-screen for Mtb FBA | shares compounds with FBA Mtb inh | AID 652145 | GDH-TPI coupled enzyme assay, fluorescence, artifact counterscreen | IC50, µM | actives 79% (n = 170); call rule not given here
* hit, by the source's call; i = inactive; / = not tested or not shown; + = active, no number. Shown are actives, neighbours in structure and some others; about 4.2% of the full set was active somewhere. Rule as the data show it, unless noted: active = inhibition above about 27%; inactive = the rest.

SMILES	BJeLR lethal	FBA Mtb inh	RecA splice inh	PrPC surface inh	GDH-TPI counter-1	Mtb FBA inh conf	GDH-TPI counter-2	others
S=c1[nH]nc(-c2ccccc2)n1Cc1ccccc1	8	2	0	3	15	/	/
Cc1cc(OC(C)C(=O)NCC(O)c2ccccc2)c2c(C)c(C)c(=O)oc2c1 (stereo not given)	7	50*	4	-4	11	73*	45*
COc1ccc(-c2ccc3oc(-c4ccc(OC)cc4)c(-c4ccc(OC)cc4)c3c2)cc1	0	-2	-1	5	10	/	/
O=C(COc1ccc2ccc(=O)oc2c1)NC1CCS(=O)(=O)C1 (stereo not given)	/	21	/	-4	19	/	/
O=c1[nH]c2ccccc2nc1-c1ccccc1	10	45*	-4	-15	31*	79*	76*
O=c1c2ccccc2nc2n1CCCCC2	1	-14	2	7	-8	/	/
CCCCNS(=O)(=O)/C=C/c1cc(C)ccc1CNC(=O)OC(C)(C)C	/	/	/	13	/	/	/
N#Cc1c(N2CCOCC2)nc(-c2ccco2)c2c1CCCC2	1	37*	-3	3	16	93*	71*
CN(C)S(=O)(=O)c1cccc(NC(=O)c2cc(-c3cccs3)nc3ccccc23)c1	-6	28*	2	11	11	126*	103*
Cc1cc(OC(C(=O)O)c2ccccc2)c2c(C)c(Cc3ccccc3)c(=O)oc2c1 (stereo not given)	6	46*	-2	10	23	1	-1
COC(=O)CCCC1=CC2=CC(=O)C(C)(OC(=O)c3cnc4ccccc4n3)C(=O)C2=CO1 (stereo not given)	8	/	-6	/	/	/	/
CCOC(=O)[C@]12CCCC=C1N(Cc1ccc(OC)cc1)C(=O)[C@@H]2CC(=O)NCCC(C)C	/	/	/	1	/	/	/
COC(=O)N1C[C@H](OCCCOCc2ccccc2)[C@H]2C[C@@H]1c1ccccc1O2	/	/	/	6	/	/	/
Cc1nnc2c(N3CCN(C(=O)c4ccco4)CC3)nc3ccccc3n12	1	4	-4	-11	18	/	/
Cc1cc(N2CCCC2)nc2ccc(NC(=S)NC(C)C)cc12	-8	31*	-6	10	18	24	16*
COc1cccc(NC(=O)Nc2c(-c3ccc(C)cc3)nc3ncccn23)c1	/	/	/	1	/	/	/
CCOC(=O)C1=C(COC(=O)/C=C/c2ccc(SC)cc2)NC(=O)NC1C (stereo not given)	-3	40*	-1	-3	19	35*	23*
CCOC(=O)CC1=NN(c2ccccc2)C(=O)/C1=C\c1ccc(N(C)C)cc1	0	-8	14	0	12	/	/
O=C1CC(c2ccc3c(c2)OCO3)N=C2N(Cc3ccc4c(c3)OCO4)C/C(=C/c3ccccc3)N12 (stereo not given)	/	/	/	6	/	/	/
CCOC(=O)C1CCN(C(=O)COC(=O)c2oc3ccc(OC)cc3c2C)CC1	/	40*	/	-1	-6	86*	47*
Cc1c(C)c2ccc(OCC(=O)NCCCn3ccnc3)cc2oc1=O	3	62*	1	-10	13	195*	138*
Cn1cc(-c2nc3ccccc3[nH]2)c2ccccc21	-2	44*	2	15	19	2	6
O=C(COC(=O)Cn1cnc2ccccc21)NCCc1ccc(Cl)cc1	9	56*	0	-5	-3	46*	36*
CC(C)Cn1cc(C(=O)N2CCN(c3ccccn3)CC2)c2c3ccccc3n(C)c2c1=O	5	9	6	-5	19	/	/
CCn1c(O)c(/C=N/NC(=O)c2ccncc2)c(=O)[nH]c1=S	-15	7	-2	0	17	/	/
SMILES	BJeLR lethal	FBA Mtb inh	RecA splice inh	PrPC surface inh	GDH-TPI counter-1	Mtb FBA inh conf	GDH-TPI counter-2	others
COc1ccc(C2C=C(C)Nc3ncnn32)cc1 (stereo not given)	1	36*	-5	-8	8	121*	106*
COC(=O)[C@]12C[C@H](CC(=O)NCc3cccc(C(F)(F)F)c3)C(=O)N(CCC3=CCCCC3)C1=C[C@H](C1CCCC1)O[C@@H]2C	/	/	/	-7	/	/	/
O=c1[nH]c2cc3c(cc2cc1CN(Cc1nnnn1CC1CCCO1)C1CCCCC1)OCO3 (stereo not given)	-7	57*	-152	-1	7	+	+
CCCC(=O)NC(c1ccccc1)c1ccc2cccnc2c1O (stereo not given)	26	1	/	23	5	/	/
COc1ccc(NC(=O)C(CCCCNC(=O)OC(C)(C)C)NC2(C(=O)NCCc3c[nH]c4ccccc34)CCCCC2)cc1 (stereo not given)	/	/	/	2	/	/	/
Cc1ccc(NC(=S)NNC(=O)c2cnccn2)cc1	/	/	/	-1	/	/	/
COc1ccc(C2C(C(=O)Nc3ccc(F)cc3)CCC(=O)N2c2ccc(OC)cc2)cc1 (stereo not given)	/	/	/	-8	/	/	/
COc1ccc(-n2c(SCC(=O)Nc3ccccc3-c3ccccc3)nnc2-c2ccccc2)cc1	/	/	/	-7	/	/	/
Cc1coc2c1c(C)cc1oc(=O)c(CC(=O)NCCCN3CCCC3=O)c(C)c12	-2	66*	2	-7	21	13	0	GDH-TPI DR=2.3*
Cn1c(=O)c2cc(NC(=S)NC3CC3)ccc2n1Cc1ccccc1	/	41*	/	10	3	7	-1
O=C(/C=C/c1ccc(Cl)cc1)N(c1ccccn1)C1CCCCC1	-3	-8	3	-1	5	/	/
CC(C)(C)n1nnnc1CN(Cc1ccco1)Cc1cc2cc3c(cc2[nH]c1=O)OCO3	5	46*	-2	7	21	11	-4
CCc1cc(=O)oc2c(C)c(OC(C)C(=O)NCCCn3ccnc3)ccc12 (stereo not given)	2	66*	-3	-4	3	77*	68*
Cc1cccc2c(=O)n3c(cc12)-c1[nH]c2ccccc2c1CC3	/	83*	/	7	9	168*	110*
Cn1c(-c2ccc(C=O)s2)nc2c3ccccc3c3ccccc3c21	0	53*	-17	-5	24	37*	37*
COc1ccc2cc(C(=O)C3CCCN(C(=O)C4=NN(C)C(=O)CC4)C3)ccc2c1 (stereo not given)	-10	63*	-4	-6	11	85*	52*
COc1ccc2c(COC(=O)CNC(=O)C34CC5CC(CC(C5)C3)C4)cc(=O)oc2c1	-7	85*	-3	-5	12	+	167*
COc1cccc(NC(=O)Nc2c(-c3ccc(F)cc3)nc3ncccn23)c1	/	/	/	1	/	/	/
COc1cccc(CC(=O)Nc2ccc3c(c2)c(=O)n(C)n3-c2ccc(C(C)(C)C)cc2)c1	/	6	/	8	6	/	/
Cc1ccc2cc3cc(C(=O)NCc4ccco4)oc3nc2c1	1	46*	1	1	34*	8	-5
COCCN1CCn2c(nc3cc(NC(=O)c4ccc(OC)cc4)ccc32)C1	-10	11	7	5	3	/	/
